Assay results from the supplement of paper PMC3484114.
± gives the standard deviation.

What follows are compounds tested on OVCAR-3-derived ovarian cancer stem-like cells (spheroids) (assay: cell growth relative to untreated control; higher = more growth (less inhibition)). Conditions: 2.29 µM; 96 h.
Outline: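 Percent growth was calculated against untreated wells once blanks were subtracted and Grubbs outliers removed. The cells were OVCAR-3 spheroid-derived stem-like cells, trypsinized and plated at 50,000 cells/mL in stem cell medium on ultra-low attachment 96-well plates for a 24 h preincubation. They were then exposed to compounds at 2.29 uM for 96 h at 37°C, 5% CO2, in 4 replicate wells, and viability was measured by TOX8 resazurin fluorescence (ex 560/em 590 nm) after 4 h.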
With `COc1ccccc1Cc1nc(-c2ccccc2)nn(C2OC(COC(C)=O)C(OC(C)=O)C(OC(C)=O)C2OC(C)=O)c1=S` (stereo unspecified) the cell growth was 97.5 ± 16%. `CNc1nc(N(C)C)nc(N(C)C)n1` gave a cell growth of 89.9 ± 20%. `COC(=O)C1=CC(=O)C(C(=O)Nc2ccc(OC)cc2)C(c2ccccc2)O1` (stereo unspecified) was tested, and the cell growth was 96.3 ± 45%. `Nc1ncnc2c1nc(Cl)n2[C@@H]1O[C@@H]2COP(=O)(O)O[C@H]2[C@H]1O` showed a cell growth of 115 ± 43%. In the case of `Cc1cccc(C)c1NC(=O)C(=O)C(c1ccccc1Cl)S(=O)(=O)Cc1ccccc1Cl` (stereo unspecified), the cell growth is reported as 85.2 ± 16%. With `Cc1cc2c(c3oc(C4(C)OC4C4OC4C)cc(=O)c13)C(=O)c1c(O)c(C3CC(C)(N(C)C)C(O)C(C)O3)cc(C3CC(N(C)C)C(O)C(C)O3)c1C2=O` (stereo unspecified) the cell growth was 47.6 ± 40%. In the case of `Cc1c(Cl)cccc1NC(=O)CC1Sc2ccccc2NC1=O` (stereo unspecified), the cell growth is reported as 116 ± 8.3%. Work on `CCOC(=O)NC(Nc1ccc(F)cc1)(C(=O)OCC)C(F)(F)F` (stereo unspecified) yielded a cell growth of 199 ± 130%. `CN(C)C[C@H]1CC[C@@H](CN(C)C)C1=O` gave a cell growth of 93.8 ± 21%. Work on `CCOC(=O)C1=C(O)CSC1=Nc1ccc(N=C2SCC(O)=C2C(=O)OCC)cc1` yielded a cell growth of 108 ± 30%. Work on `CN(C)/N=N/c1nc[nH]c1C(N)=O` yielded a cell growth of 164 ± 14%. `CN(C)c1ccc(/C=C2\Cc3ccccc3C2=O)cc1Br` gave a cell growth of 169 ± 23%. `Nc1ccn([C@@H]2C=C(CO)[C@@H](O)[C@H]2O)c(=O)n1` gave a cell growth of 44.8 ± 5.1%. `CC(C)[Si]1(C(C)C)OCC2OC(n3cnc4c(N)ncnc43)C(N)C2O[Si](C(C)C)(C(C)C)O1` (stereo unspecified) showed a cell growth of 85.1 ± 22%. In the case of `Cc1nn(-c2ccccc2)c2c1CC(=O)Nc1ccccc1-2`, the cell growth is reported as 114 ± 32%. Compound `COc1cc(CC(=O)c2cc3c(cc2-c2ccccc2)OCO3)cc(OC)c1OC` has a cell growth of 83.1 ± 25%. `C(=C/c1nc2ccccc2o1)/c1ccc2c(c1)OCO2` gave a cell growth of 94 ± 16%. `O=C1c2ccccc2C(=O)c2c(NCCNCCO)ccc(O)c21` gave a cell growth of 67.2 ± 44%. Work on `O=C1C=C(Nc2ccccc2C(=O)CC(=O)C(=O)Nc2ccc(Cl)c(Cl)c2)c2ccccc2C1=O` yielded a cell growth of 79.6 ± 13%. Compound `CC1CCCC(C(=O)/C(=C/c2cccc(Cl)c2)C(=O)C(=O)O)C1` (stereo unspecified) has a cell growth of 93.9 ± 27%. `[Cl][Pt+2][Cl].[NH-]C1CCCCC1[NH-]` (stereo unspecified) was tested, and the cell growth was 98.5 ± 28%.
